Assay outcomes: PubChem, The Scripps Research Institute Molecular Screening Center
Rows were chosen to be rich in hits. Some 1.9% of all compounds tested hit in one or more screens of this group.
MsrA inh – bovine MsrA enzyme inhibitors, primary screen, biochemical, absorbance, HTS; Methionine sulfoxide reductase A (Bos taurus); purified bovine MsrA, absorbance read-out; inhibition, % at 15.5 µM; 360,000 compounds, 0.75% hits; in the data active = inhibition above about 4.5%;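 note: 0% = vehicle wells with enzyme and 100% = reference inhibitor wells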
bovine MsrA act – bovine MsrA enzyme activators, primary screen, biochemical, absorbance, HTS; AID 602163, 2012; 360,000 compounds, 0.3% hits; purified bovine MsrA, absorbance read-out; activation, % at 10.6 µM; in the data active = activation above about 7.5%;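 note: 0% = vehicle and 100% = reference activator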
PLCb3 inh – human PLC-beta3 inhibitors, primary screen, biochemical, fluorescence; Purified PLC-beta3, fluorogenic substrate; inhibition, % at 12.2 µM; 370,000 compounds, 0.18% hits; AID 720704, 2013; in the data active = inhibition above about 11%;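 note: 0% = median of compound wells on plate and 100% = full blocker control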
PLC-gamma1 inh – PLC-gamma1 enzyme inhibitors, primary screen, biochemical, fluorescence, purified enzyme; AID 720700, 2013; 370,000 compounds, 0.84% hits; fluorogenic substrate; inhibition, % at 12.2 µM
Target sequence (P19174 whole entry, looked up): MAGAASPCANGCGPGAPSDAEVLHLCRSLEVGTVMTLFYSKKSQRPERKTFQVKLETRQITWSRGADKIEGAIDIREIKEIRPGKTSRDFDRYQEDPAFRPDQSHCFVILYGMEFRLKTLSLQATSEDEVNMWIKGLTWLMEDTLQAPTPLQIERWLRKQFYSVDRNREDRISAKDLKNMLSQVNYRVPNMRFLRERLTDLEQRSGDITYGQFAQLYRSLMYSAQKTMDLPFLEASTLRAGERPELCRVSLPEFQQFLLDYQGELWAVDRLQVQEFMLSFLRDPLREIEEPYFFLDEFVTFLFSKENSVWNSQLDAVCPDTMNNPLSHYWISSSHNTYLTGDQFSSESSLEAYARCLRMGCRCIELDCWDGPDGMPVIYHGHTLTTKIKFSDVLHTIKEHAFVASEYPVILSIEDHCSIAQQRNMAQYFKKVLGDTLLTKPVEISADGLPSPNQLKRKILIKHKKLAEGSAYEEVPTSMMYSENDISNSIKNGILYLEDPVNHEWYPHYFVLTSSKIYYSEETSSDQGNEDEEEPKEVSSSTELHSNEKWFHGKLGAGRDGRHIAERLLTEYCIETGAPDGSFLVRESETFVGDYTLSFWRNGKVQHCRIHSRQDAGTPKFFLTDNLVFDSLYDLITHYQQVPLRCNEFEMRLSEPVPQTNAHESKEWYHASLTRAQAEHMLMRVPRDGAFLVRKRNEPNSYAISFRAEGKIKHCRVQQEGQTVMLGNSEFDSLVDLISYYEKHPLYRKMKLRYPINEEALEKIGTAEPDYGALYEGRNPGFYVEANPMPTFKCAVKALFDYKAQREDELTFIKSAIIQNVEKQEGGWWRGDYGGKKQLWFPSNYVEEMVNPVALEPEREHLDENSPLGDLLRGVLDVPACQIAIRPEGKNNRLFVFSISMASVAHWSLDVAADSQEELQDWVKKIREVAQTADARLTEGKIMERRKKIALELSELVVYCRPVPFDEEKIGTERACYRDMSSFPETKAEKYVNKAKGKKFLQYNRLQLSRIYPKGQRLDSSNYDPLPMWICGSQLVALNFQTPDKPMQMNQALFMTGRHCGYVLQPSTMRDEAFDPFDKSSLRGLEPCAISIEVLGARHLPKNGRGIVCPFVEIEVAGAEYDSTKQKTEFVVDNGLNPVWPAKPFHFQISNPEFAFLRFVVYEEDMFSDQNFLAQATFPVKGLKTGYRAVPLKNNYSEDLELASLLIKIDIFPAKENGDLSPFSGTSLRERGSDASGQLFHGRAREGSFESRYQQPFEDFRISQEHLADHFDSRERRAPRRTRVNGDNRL
PLCg1 ctr – PLC-gamma1 enzyme inhibitors, counter-screen for PLC-beta3 inhibitor project, biochemical, fluorescence; 3,300 compounds, 3.1% hits; shares compounds with PLC-gamma1 inh; purified PLC-gamma1, fluorogenic substrate; inhibition, % at 12.3 µM
PLCbeta3 conf – PLC-beta3 inhibitor confirmation, biochemical, fluorescence, purified enzyme | inhibition, % at 12.3 µM | fluorogenic substrate fluorescence | shares compounds with PLC-gamma1 inh | AID 743261, 2014 | 3,300 compounds, 1% hits; in the data active = inhibition above about 11%
Starred values were filed as active, the others as inactive; i = inactive; · = not tested or not shown. Cut-off read from the data, not from the text of the source, unless noted: active = inhibition above about 9.5%; inactive = the rest.

SMILES	MsrA inh	bovine MsrA act	PLCb3 inh	PLC-gamma1 inh	PLCg1 ctr	PLCbeta3 conf
CCOC(=O)CC1(O)CSc2nc(N)cc(=O)n21 (stereo unspecified)	0.1	·	-3.0	-1.9	·	·
O=C(Cn1cc2c(n1)CCCCC2)NCc1ccccc1	-0.6	-5.5	-0.4	0.2	·	·
COCc1cc(N2CCN(C(=O)OC(C)(C)C)C[C@H]2C)ccc1N1CC[C@@H](O)C1	0.6	·	-22.6	-14.3	·	·
COC(=O)c1ccccc1NN=Nc1ccccc1[N+](=O)[O-]	1.8	-2.2	13.5*	1.8	-3.4	-0.2
COc1ccc(N(CC(=O)Nc2cccc3ccccc23)S(C)(=O)=O)cc1	0.1	-1.6	-2.4	2.4	·	·
COc1ccc(N)cc1CN1CCN(c2ncc(Cc3ccccc3)cn2)CC1	0.8	·	2.6	1.8	·	·
C[C@H]1CN([C@@H](C)CO)C(=O)CCCn2nncc2CO[C@@H]1CN(C)Cc1ccc2cccnc2c1	-0.1	·	4.8	-0.5	·	·
Cc1ccc(S(=O)(=O)N2C3CCCCC3O[C@H]2CC(=O)c2ccc(F)cc2)cc1 (stereo partly specified)	1.6	·	-1.0	11.0*	-6.0	-4.1
Nc1ccc2c(C(F)(F)F)cc(C(F)(F)F)nc2n1	1.7	-6.0	i	i	·	·
CCOc1ccc(/C=C/C(=O)Nc2ccc(OC)cc2[N+](=O)[O-])cc1	0.9	-2.1	10.8*	7.3	-24.4	-21.3
CCOC(=O)C(C)N1N=C(/C=C/c2ccc(C)cc2)CCC1=O (stereo unspecified)	3.0	-13.9	-5.2	1.1	·	·
COc1ccccc1C(=O)N1CCN(C(=O)[C@H]2O[C@@H](n3cnc(C(N)=O)n3)[C@H](O)[C@@H]2O)CC1	1.6	·	2.6	1.0	·	·
Clc1cccc(CN2CCC(Cc3ccccc3)CC2)c1	1.4	-2.9	2.8	1.7	·	·
CCOC(=O)C1CCN(CC(O)COc2ccc(C(C)(C)CC)cc2)CC1 (stereo unspecified)	1.9	-10.0	8.4	12.3*	-2.6	-1.9
COc1ccc(S(=O)(=O)N(C)CC(=O)Nc2ccc(F)cc2)cc1	0.7	-0.6	10.7*	6.6	-1.8	0.5
CCCCn1c(N)c(N(CCOC)C(=O)c2ccc(N3CCCC3=O)cc2)c(=O)[nH]c1=O	0.2	-1.1	-9.0	-1.9	·	·
CCCCNC(=O)C1(C)CCCCN1C(=O)c1ccc(F)c(C)c1 (stereo unspecified)	1.1	0.8	6.4	13.7*	-3.3	-0.1
Cc1ccc(-c2csc(N(CC3CCCO3)C(=O)c3ccco3)n2)cc1 (stereo unspecified)	0.9	-13.5	3.9	11.3*	-12.1	-6.4
Cc1ccc2nc3n(c(=O)c2c1)-c1ccccc1C(=O)NC3Cc1ccc(O)cc1 (stereo unspecified)	0.9	·	4.7	10.1*	-6.3	-6.5
CCOC(=O)C1CC2=C(CCCC2=O)N(Cc2ccccc2)C1=O (stereo unspecified)	-0.1	-2.0	-2.0	0.7	·	·
O=C1OC(c2cccs2)=N/C1=C/c1ccc(-c2cccc(C(=O)O)c2)o1	4.1	-4.7	-8.2	5.0	·	·
COC(=O)c1ccc2nc(Nc3nc4ccc(F)cc4s3)sc2c1	1.9	-3.9	-124.2	-89.2	·	·
O=C(COC(=O)c1ccc(F)cc1F)Nc1cccnc1Cl	0.7	1.3	-2.6	2.2	·	·
O=C(N/N=C/c1ccccn1)c1ccccc1	0.8	-1.0	4.5	10.6*	-11.3	-6.5
COC(=O)c1ccc(-c2cccc(CN3CCN(c4ncc(Cc5ccccc5)cn4)CC3)c2)cc1	1.6	·	1.0	2.5	·	·
SMILES	MsrA inh	bovine MsrA act	PLCb3 inh	PLC-gamma1 inh	PLCg1 ctr	PLCbeta3 conf
CC(=O)Nc1ccc(S(=O)(=O)NCC2CCC(C(=O)N3CCCCC3)CC2)cc1 (stereo unspecified)	0.0	-4.8	-7.5	9.9*	-3.7	-3.0
COc1ccc(OC)c(NC(=O)CCNS(=O)(=O)c2ccc3c(c2)oc(=O)n3C)c1	1.1	-7.2	12.4*	5.8	-3.1	-1.8
CN1CCC(NCCC(c2ccc(F)cc2)c2ccc(Cl)cc2)CC1 (stereo unspecified)	-0.8	-3.3	3.8	10.0*	-5.0	0.7
O=C1CC(SCCO)C(=O)N1c1ccc(Oc2ccccc2)cc1 (stereo unspecified)	1.6	-3.1	3.5	14.6*	-43.2	3.4
COC(=O)N(C)C[C@H]1OCc2cn(nn2)CCCC(=O)N([C@H](C)CO)C[C@@H]1C	0.6	·	2.9	2.1	·	·
COc1ccc(C(=O)Oc2ccc(C(C)=O)cc2)c(OC)c1	-0.4	-2.2	1.0	10.0*	-3.9	-2.8
Cc1ccccc1NC(=O)C(C)Sc1nnc(CN2CCCC2)n1Cc1ccccc1 (stereo unspecified)	-0.1	-1.0	0.2	10.2*	-4.6	-1.5
Cc1ccccc1NC(=O)Nc1ccc(C(F)(F)F)cc1	1.8	-1.7	12.0*	12.7*	0.5	1.5
COc1cc(/C=N\Nc2nncn2N)ccc1OC(C)=O	0.0	-5.7	1.4	14.2*	-0.3	-4.2
O=C(NC1CCCCN(Cc2cccc(C(F)(F)F)c2)C1=O)c1ccc(Cl)cc1 (stereo unspecified)	·	·	0.7	-2.8	·	·
CSc1ccc(C(=O)NCC2CCN(C(=O)C(=O)c3cc4ccccc4o3)CC2)cc1	1.8	·	-0.8	1.7	·	·
O=C(Nc1ccccc1)Nc1cccc(Cl)c1Cl	1.0	0.4	9.8	15.9*	-4.8	-2.5
CC(c1nccs1)N(C)c1nc2nonc2nc1NC1CC1 (stereo unspecified)	4.2	-1.9	-12.2	0.7	·	·
COc1ccc(-c2nnc(SCC(=O)Nc3ccccc3)n2C)cc1	0.2	-1.6	1.9	13.2*	-6.6	-2.8
O=C(Nc1ccc(Cl)c(Cl)c1)Nc1ccc(Br)cc1F	1.4	-1.4	11.9*	7.8	-0.1	-2.4
CC(C)C(C(=O)NCc1ccco1)N(C(=O)CNS(=O)(=O)c1ccccc1)C1CCCC1 (stereo unspecified)	1.3	-0.8	12.5*	3.0	-0.8	3.6
C[C@H]1CN(CCc2ccccc2)C(=O)[C@@H]1CC(=O)Nc1ccccc1	-0.9	-1.2	1.8	0.4	·	·
NC1(CO)COC(c2ccccc2)OC1 (stereo unspecified)	-1.6	-2.5	11.8*	5.5	-8.1	-2.8
Cc1ccccc1NS(=O)(=O)c1ccc(C)c(NS(C)(=O)=O)c1C	1.2	-2.3	-1.5	9.9*	2.3	0.5
COc1ccc(-c2csc(N(CC3CCCO3)C(=O)c3ccc(C)cc3)n2)cc1 (stereo unspecified)	1.2	-0.7	4.6	14.4*	-4.4	-6.8
CCOC(=O)Cc1csc(SCC(=O)Nc2cccc(Cl)c2)n1	-0.2	-7.6	2.9	14.2*	-10.7	-3.9
Cc1cc(O)cc(=O)n1-c1cccc(Br)c1	-0.1	·	0.4	-4.3	·	·
C/C(=N\NC(=S)NC(C)C)c1ccc(Cl)s1	3.5	-5.2	3.0	2.6	·	·
